Source: PubChem BioAssay (NCATS)
Results filed as inconclusive are left out. The source made the active and inactive calls. Calls follow the shape of the dose curve; as a rule, active = well fitted curve in the direction sought with a large enough effect; inconclusive = small, poorly fitted or top-dose-only effect, or another doubt; inactive = no such curve, though single readings can be large; an effect the other way counts as inactive or inconclusive.

Experiments:
[1] = target: Cellular tumor antigen p53 (Homo sapiens) (UniProt P04637); assay: Primary qHTS for small molecule compounds that upregulate eGFP-tagged delta133p53alpha (in N-terminal) cells. (AID 2060322); settings: NCI-H358 eGFP-delta133p53alpha fluorescence, 24 h; activation: hits give high values;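 also: cells pre-induced with doxycycline then dosed without doxycycline; series mostly up to about 56 µM; 0% = DMSO vehicle and 100% = reference activator; nearly all actives have a fitted effect of over 75% in size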
Sequence of Cellular tumor antigen p53 (Homo sapiens) (P04637 whole entry, looked up): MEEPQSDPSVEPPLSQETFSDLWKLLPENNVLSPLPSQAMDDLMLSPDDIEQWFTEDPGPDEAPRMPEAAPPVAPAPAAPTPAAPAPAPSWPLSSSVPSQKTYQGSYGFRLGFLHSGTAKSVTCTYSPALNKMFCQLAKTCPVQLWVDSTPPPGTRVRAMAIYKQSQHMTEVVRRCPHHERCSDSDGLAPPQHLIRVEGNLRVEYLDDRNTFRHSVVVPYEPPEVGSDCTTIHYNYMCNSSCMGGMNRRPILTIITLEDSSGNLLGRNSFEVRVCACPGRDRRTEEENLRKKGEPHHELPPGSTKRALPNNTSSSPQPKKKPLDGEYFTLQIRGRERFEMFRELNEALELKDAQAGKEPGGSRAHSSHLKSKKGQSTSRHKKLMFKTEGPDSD
In short: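 NCI-H358 cells pre-induced 24 h with 10 ng/ml doxycycline for eGFP-delta133p53alpha, plated dox-free and exposed 24 h at 37C to titrated compounds. Fixed, Hoechst-stained; gated GFP peak intensity by laser scanning cytometry, normalized to DMSO (0%) and 57.5 uM 5-azacytidine (100%).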

[2] = target: Aldehyde dehydrogenase, mitochondrial (Homo sapiens) (UniProt P05091); assay: qHTS for Inhibitors of the Aldehyde Dehydrogenase Family (ALDH2) Primary screen (AID 2061308);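 also: plate controls were vehicle for no effect and reference inhibitor for full effect; nearly all actives have a fitted effect of over 55% in size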
[3] = target: Retinaldehyde dehydrogenase 3 (Homo sapiens) (UniProt P47895); assay: qHTS for Inhibitors of the Aldehyde Dehydrogenase Family (ALDH1A3) Primary screen (AID 2061315);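 also: plate controls were DMSO vehicle for no effect and reference inhibitor for full effect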

COc1ccc(/C=C/C(=O)O[C@@H]2[C@@H](O)[C@H](C)O[C@@H](O[C@H]3[C@@H]4C=CO[C@@H](O[C@H]5O[C@@H](CO)[C@H](O)[C@@H](O)[C@@H]5O)[C@@H]4[C@@]4(CO)O[C@@H]34)[C@@H]2OC(C)=O)cc1
inactive: activation [1] -12.5% | Potency [2] | Potency [3]

COC(O)(CC(C)C)C1Oc2cc(C)[nH]c(=O)c2O1 (configuration not stated)
inactive: activation [1] -26.7% | Potency [2] | Potency [3]

COC1C2=C(COC2=O)C2(C)CCCC(C)(CO)C2C1OC(=O)c1ccccc1 (configuration not stated)
inactive: activation [1] -16% | Potency [2] | Potency [3]

O=C(NOCC(O)CO)c1ccc(F)c(F)c1Nc1ccc(I)cc1F (configuration not stated)
inactive: activation [1] 0.955% | Potency [2] | Potency [3]

C[C@H]1CC(=O)Nc2cccc(-c3cnn(C(C)(C)C)c3)c2N1
inactive: activation [1] -12.5% | Potency [2] | Potency [3]

COC(=O)C1=CO[C@@H](O[C@@H]2O[C@H](CO)[C@@H](O)[C@H](O)[C@H]2O)[C@@H]2[C@@](C)(O)[C@@H](O)C[C@]12O
inactive: activation [1] -2.29% | Potency [2] | Potency [3]

C/C(CO)=C1/CCC23COC(C2)C(O)(C(=O)O)CCC13 (configuration not stated)
inactive: activation [1] 0% | Potency [2] | Potency [3]

CC(=O)C1=C(C)N(c2cccc(C(F)(F)F)c2)C(=O)N[C@H]1c1ccc(C#N)nc1
inactive: activation [1] -3.67% | Potency [2] | Potency [3]

CC(C)=CCC/C(C)=C/CO[C@@H]1O[C@H](CO[C@@H]2O[C@@H](CO)[C@H](O)[C@H]2O)[C@@H](O)[C@H](O)[C@H]1O
inactive: activation [1] -29.5% | Potency [2] | Potency [3]
